The full list was thinned out, with hits kept by preference.
IDE exosite inh: exo-site inhibitors of human IDE, primary screen, biochemical, fluorescence anisotropy, probe displacement; Insulin-degrading enzyme (Homo sapiens), P14735; purified IDE, FL-6b probe fluorescence polarization; hits give low values; z-score at 20 µM; actives 6.3% (n = 17,000);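 active = z-score of -3 or lower, meaning strong loss of probe binding signal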;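 note: His-tagged human IDE residues 42-1019 made in E. coli with 30 nM FL-6b probe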
A number is an active result; 0 = inactive; ! = not confirmed by another sample.

SMILES | IDE exosite inh
COc1cccc(NC(=O)Nc2ccc3c(c2)C(=O)N(C)C[C@H](OC)[C@H](C)CN[C@@H](C)CO3)c1 | 0
CC(C)CC#Cc1ccc([C@@H]2[C@H]3CN(C(=O)c4cccc(F)c4)CC(=O)N3[C@H]2CO)cc1 | 0
O=C(c1cccc(F)c1)N1CCCCN2[C@H](CO)[C@@H](c3ccc(-c4cccnc4)cc3)[C@H]2C1 | 0
Cc1noc(C)c1S(=O)(=O)Nc1ccc2c(c1)C(=O)N([C@@H](C)CO)C[C@@H](C)[C@H](CN(C)Cc1ccc(C(=O)O)cc1)OCCCC[C@H](C)O2 | 0
COCC(=O)N(C[C@H]1N[C@H](CO)[C@@H]1c1ccc(C2=CCCC2)cc1)C1CCCC1 | 0
O=C(c1cccnc1)N1CC(=O)N2[C@@H](CO)[C@@H](c3ccc(-c4ccccc4F)cc3)[C@@H]2C1 | 0
CS(=O)(=O)N1[C@H](C#N)[C@@H](c2ccc(-c3ccccc3F)cc2)[C@H]1CO | 0
O=C(CN1CCOCC1)N1CCCCN2[C@@H](CO)[C@@H](c3ccc(/C=C/c4ccccc4)cc3)[C@@H]2C1 | -10
C/C=C/c1ccc([C@H]2[C@@H](CO)N3C(=O)CN(C(=O)Nc4cc(F)ccc4F)C[C@@H]23)cc1 | 0
O=C(CN1CCOCC1)N1CCCCN2[C@H](C1)[C@@H](c1ccc(C#Cc3ccccc3)cc1)[C@@H]2CO | -6.6
COc1cccc(-c2ccc([C@H]3[C@H]4CN(C(=O)C5CCCCC5)CC(=O)N4[C@H]3CO)cc2)c1 | -3.4
O=C(Nc1ccccc1F)N[C@H]1CC[C@@H](CCNC(=O)C2CC2)O[C@@H]1CO | 0
CN1C(=O)c2cc(NC(=O)c3cnccn3)ccc2OC[C@H]2O[C@@H](CC(=O)N[C@@H]3CCN(Cc4ccccc4)C3)CC[C@@H]21 | -6.99
O=S(=O)(c1ccc(F)cc1)N1CCCCN2[C@H](C1)[C@@H](c1ccc(C#CC3CC3)cc1)[C@@H]2CO | 0
Cc1noc(C)c1NC(=O)N(C)C[C@@H]1OCCCC[C@@H](C)Oc2ccc(NC(=O)CCCCCC(=O)Nc3ccccc3N)cc2C(=O)N([C@H](C)CO)C[C@@H]1C | 0
CCC(=O)N1CCCCN2[C@@H](CO)[C@H](c3ccc(C#Cc4ccccc4)cc3)[C@@H]2C1 | -9.4
O=C(CN1CCOCC1)N1CCCCN2[C@H](C1)[C@H](c1ccc(C#Cc3ccccc3)cc1)[C@@H]2CO | -13
O=C(Nc1ccccc1F)N1CCCCN2[C@H](CO)[C@@H](c3ccc(C#Cc4ccccc4)cc3)[C@H]2C1 | -4.14
COc1ccccc1-c1ccc([C@@H]2[C@@H](CO)N3CCCCN(Cc4ccncc4)C[C@H]23)cc1 | -4.2
CCC(=O)N1CCCCN2[C@H](CO)[C@H](c3ccc(-c4cccc(C(=O)N(C)C)c4)cc3)[C@H]2C1 | 0
N#C[C@H]1[C@H](c2ccc(C#CC3CC3)cc2)[C@H](CO)N1C(=O)Cc1ccccn1 | 0
CCC(=O)Nc1ccc2c(c1)C(=O)N(C)C[C@H](OC)[C@H](C)CN(Cc1nccs1)[C@H](C)CO2 | 0
Cc1ccccc1-c1ccc([C@@H]2[C@@H](CO)N3C(=O)CN(S(C)(=O)=O)C[C@H]23)cc1 | 0
CN1C[C@H](O)COC[C@H]2O[C@H](CC(=O)NC3CCCC3)CC[C@@H]21 | 0
CCC(=O)N1CCCCN2[C@@H](CO)[C@H](c3ccc(C#CCOC)cc3)[C@@H]2C1 | 0
SMILES | IDE exosite inh
O=C(c1cccnc1)N1CC(=O)N2[C@H](CO)[C@H](c3ccc(/C=C/c4ccccc4)cc3)[C@H]2C1 | -16
CCC(=O)N1CC2(C1)[C@@H](c1ccc(-c3cccc(C)c3)cc1)[C@@H](CO)N2S(C)(=O)=O | -3.3
O=C(C1CCOCC1)N1C[C@@H]2N[C@H](C1)C2c1ccc(-c2ccncc2)cc1 (stereo partly drawn) | 0
O=C(c1cccc(F)c1)N1CC(=O)N2[C@@H](CO)[C@@H](c3ccc(-c4ccccc4F)cc3)[C@@H]2C1 | 0
CC(=O)NC[C@H]1[C@@H](c2ccc(-c3ccccc3)cc2)[C@@H](CO)N1C(=O)C1CC1 | 0
COc1cccc(NC(=O)N2CC(=O)N3[C@H](CO)[C@@H](c4ccc(Br)cc4)[C@H]3C2)c1 | 0
CN1C(=O)c2cc(NC(=O)C3CCOCC3)ccc2OC[C@H]2O[C@H](CC(=O)NCCc3ccncc3)CC[C@@H]21 | 0
C[C@@H]1CN([C@@H](C)CO)C(=O)CCCn2nncc2CO[C@H]1CN(C)C(=O)Nc1ccnc(N2CCOCC2)c1 | 0
CN1C(=O)c2cc(NC(=O)c3cnccn3)ccc2OC[C@@H]2O[C@H](CC(=O)N[C@H]3CCN(Cc4ccccc4)C3)CC[C@H]21 | 0
COc1ccc(C(=O)N2C[C@H]3[C@@H](c4ccccc42)[C@H](CO)N3C(=O)Cc2ccccn2)cc1 | 0
CN(C)CC#Cc1ccc([C@H]2[C@H]3CN(C(=O)c4cccnc4)CC(=O)N3[C@H]2CO)cc1 | 0
COc1ccc2c3c([nH]c2c1)[C@H](CO)N(C)CC31CCN(S(=O)(=O)c2cn(C)cn2)CC1 | 0
CN1c2ccc(-c3ccc(F)cc3)cc2[C@@H]2[C@@H](CCN2C(=O)Cc2cccnc2)[C@@H]1CO | 0
CCNC(=O)c1cc2c(c(-c3cccc(-c4cccnc4)c3)n1)[C@H](CCO)N(S(C)(=O)=O)C2 | 0
COCC(=O)N1CC(=O)N2[C@@H](CO)[C@@H](c3ccc(Br)cc3)[C@@H]2C1 | 0
O=C(c1cccnc1)N1CC(=O)N2[C@H](CO)[C@@H](c3ccc(-c4ccc(F)cc4)cc3)[C@H]2C1 | 0
COc1ccc(C#Cc2ccc([C@H]3[C@@H](CO)N4CCCCN(C(=O)Nc5ccccc5)C[C@@H]34)cc2)cc1 | 0
O=C(Cc1ccccn1)N1CC(=O)N2[C@H](CO)[C@@H](c3ccc(-c4ccc(F)cc4)cc3)[C@@H]2C1 | 0
CCN(C[C@@H]1[C@@H](c2ccccc2)[C@H](CO)N1S(C)(=O)=O)C(=O)C1CC1 | 0
C[C@@H]1CCCCO[C@@H](CN(C)Cc2ccc(Cl)c(Cl)c2)[C@@H](C)CN([C@H](C)CO)C(=O)c2cc(NC(=O)c3ccncc3)ccc2O1 | 0
COc1ccc(CN(C)C[C@@H]2Oc3ccc(NC(=O)Nc4ccc5c(c4)OCO5)cc3CC(=O)N([C@@H](C)CO)C[C@@H]2C)cc1 | 0
O=C(NCC[C@H]1CC[C@H](NS(=O)(=O)c2ccc(F)cc2)[C@@H](CO)O1)c1ccc2c(c1)OCO2 | 0
N#C[C@H]1[C@@H](c2ccc(C#CC3CCCCC3)cc2)[C@@H](CO)N1S(=O)(=O)c1ccccc1 | 0
CN1CCCCN2[C@H](CO)[C@H](c3ccc(-c4ccccc4)cc3)[C@H]2C1 | 0
COc1ccccc1-c1ccc([C@@H]2[C@H](CO)N3CCCCN(Cc4ccncc4)C[C@@H]23)cc1 | -8.9
O=C(Cc1ccccn1)N1CC2(C1)[C@H](c1ccccc1)[C@H](CO)N2C(=O)c1ccncc1 | -4.47
CO[C@@H]1CN(C)C(=O)c2cc(NC(=O)Nc3ccccc3F)ccc2OC[C@@H](C)N(CCC(F)(F)F)C[C@H]1C | 0
O=C(Cc1ccccn1)N1CC(=O)N2[C@H](CO)[C@@H](c3ccc(C#CC4CC4)cc3)[C@H]2C1 | 0
